Data reported in the supplement of paper PMC12350171.
Where a name gives a salt, the structure may show the parent alone. Values without a mark were called inactive.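 Rule for the calls: active = AUC significantly below DMSO controls by Student t-fit with adjusted P under 0.01; inactive = not significantly reduced.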

System: Haemophilus parainfluenzae
Test: growth AUC normalised to DMSO control (fraction of control); higher = less growth inhibition, active = hit call of the paper
Conditions: 20 µM
Summary of the method: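 For the AUC endpoint, growth curves were integrated by the trapezoidal rule up to the exponential-to-stationary transition and normalised to DMSO controls on the same plate. The curves came from OD578 readings taken hourly for 24 h, in three biological replicates. Pathogens had been passaged anaerobically twice and inoculated at an OD578 of 0.01 into pre-reduced mGAM plates carrying 20 μM compound and 1% DMSO, sealed with breathable membranes. Medium for Haemophilus parainfluenzae also contained hemin and NAD.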

Row | SMILES | growth AUC normalised to DMSO control
1 | C=CCOc1ccccc1OCC(O)CNC(C)C (configuration not stated) [Oxprenolol hydrochloride] | 0.958
2 | Cc1cccc(C)c1NC(=O)C1CCCCN1C (configuration not stated) [Mepivacaine hydrochloride] | 1.07
3 | COc1ccccc1N1CCN(CC(O)COc2cccc3ccccc23)CC1 (configuration not stated) [Naftopidil dihydrochloride] | 0.971
4 | CC[C@H]1OC(=O)[C@H](C)[C@@H](O[C@H]2C[C@@](C)(OC)[C@@H](O)[C@H](C)O2)[C@H](C)[C@@H](O[C@@H]2O[C@H](C)C[C@H](N(C)C)[C@H]2O)[C@](C)(O)C[C@@H](C)CN(C)[C@H](C)[C@@H](O)[C@]1(C)O [Azithromycin] | 0.0436 (active)
5 | C=CC1=C(C(=O)O)N2C(=O)[C@@H](NC(=O)/C(=N\OCC(=O)O)c3csc(N)n3)[C@H]2SC1 [Cefixime] | 0.0416 (active)
6 | c1ccc2c(CC3=NCCN3)cccc2c1 [Naphazoline hydrochloride] | 1.01
7 | CN(C)CCN1C(=O)c2ccccc2N(C)c2ccccc21 [Dibenzepine hydrochloride] | 0.97
8 | O=C1CCc2ccc(OCCCCN3CCN(c4cccc(Cl)c4Cl)CC3)cc2N1 [Aripiprazole] | 0.994
9 | COc1ccc(-c2cc(=S)ss2)cc1 [Anethole-trithione] | 1.05
10 | Cc1nc2n(c(=O)c1CCN1CCC(c3noc4cc(F)ccc34)CC1)CCCC2 [Risperidone] | 1
11 | O=C(O)Cc1ccc(-c2ccccc2)cc1 [Felbinac] | 0.948
12 | CNc1ncnc2c1ncn2[C@@H]1O[C@H](CO)[C@@H](O)[C@H]1O [N6-methyladenosine] | 1.01
13 | CCN(CC)CCOC(=O)C1(c2ccc([N+](=O)[O-])cc2)CCCC1 [Nitrocaramiphen hydrochloride] | 1.01
14 | Cc1ncc(C[n+]2csc(CCO)c2C)c(N)n1 [Thiamine hydrochloride] | 0.964
15 | N=C(N)N/N=C/c1c(Cl)cccc1Cl [Guanabenz acetate] | 0.972
16 | CC(=O)N(CC(O)CO)c1c(I)c(C(=O)NCC(O)CO)c(I)c(C(=O)NCC(O)CO)c1I (configuration not stated) [Iohexol] | 0.981

Row | SMILES | growth AUC normalised to DMSO control
17 | N=c1nc(N2CCCCC2)cc(N)n1O [Minoxidil] | 1.03
18 | Nc1nc(Cl)nc2c1ncn2[C@H]1C[C@H](O)[C@@H](CO)O1 [Cladribine] | 1.01
19 | NS(=O)(=O)c1cc2c(cc1C(F)(F)F)NCNS2(=O)=O [Hydroflumethiazide] | 0.991
20 | C[C@]12CC[C@@H]3c4ccc(O)cc4CC[C@H]3[C@@H]1C[C@@H](O)[C@@H]2O [Estriol] | 1.02
21 | Cn1c(=O)c2c(ncn2CC2OCCO2)n(C)c1=O [Doxofylline] | 1.02
22 | CNCC[C@@H](Oc1ccccc1C)c1ccccc1 [Tomoxetine hydrochloride] | 1.02
23 | Nc1c2c(nc3ccccc13)CCCC2 [Tacrine hydrochloride] | 1.01
24 | S=c1[nH]cnc2nc[nH]c12 [Mercaptopurine] | 0.997
25 | COc1ccc(-c2cc(=O)c3c(O)cc(O[C@@H]4O[C@H](CO[C@@H]5O[C@@H](C)[C@H](O)[C@@H](O)[C@H]5O)[C@@H](O)[C@H](O)[C@H]4O)cc3o2)cc1O [Diosmin] | 0.784
26 | COc1ccc2c(c1)c(CC(=O)OCC(=O)O)c(C)n2C(=O)c1ccc(Cl)cc1 [Acemetacin] | 0.988
27 | COC(=O)C1=C(C)NC(C)=C(C(=O)OC)C1c1ccccc1[N+](=O)[O-] [Nifedipine] | 0.998
28 | COc1ccc(CC(C)NCC(O)c2ccc(O)c(NC=O)c2)cc1 (configuration not stated) [Formoterol fumarate] | 1.09
29 | CCN(CC)C(=S)SSC(=S)N(CC)CC [Disulfiram] | 0.979
30 | CNCCC=C1c2ccccc2C=Cc2ccccc21 [Norcyclobenzaprine] | 0.91
31 | CC(C)/N=c1\cc2n(-c3ccc(Cl)cc3)c3ccccc3nc-2cc1Nc1ccc(Cl)cc1 [Clofazimine] | 1
32 | CN(C)CCC=C1c2ccccc2COc2ccccc21 [Doxepin hydrochloride] | 0.972
